# Hit rate of the full screen: of about 300,000 compounds, about 37,000 (12%) were called active. Only a selection was taken, and actives are over-represented in it overall. Values without a mark were called inactive. Cut-off read from the data, not from the text of the source: active = max response mostly above about 13% (no sharp cut-off); inactive = mostly below about 14%.
# Test: Cycloheximide Counterscreen for Small Molecule Inhibitors of Shiga Toxin; note: read at 38.3 µM for the half of the compounds with a filed dose; 0% is about no effect
# Conditions: cell reporter, cycloheximide protein synthesis inhibition counterscreen; hits give high values
row,SMILES,max response
1,O=C1CCN(CCc2ccccc2)CCN1CCOc1ccccc1,10.9% (active)
2,CCc1nnc(NC(=O)CCC(=O)O)s1,-1.47%
3,COc1ccc(C(=O)CC2C(=O)N(C)C(=O)N(C)C2=O)cc1,4.98%
4,Cc1nn(-c2ccccc2)c(Cl)c1C(=O)Nc1ccccc1,24.4% (active)
5,O=C(O)C1CCC(CNS(=O)(=O)c2ccc(Br)cc2)CC1 (stereo unspecified),-3.43%
6,CC(C)NC(=O)N1CCN(c2ccncc2S(=O)(=O)N2CCCCC2)CC1,0.305%
7,O=S(=O)(NCC1CC1)c1ccc(F)c(Cl)c1,0.9%
8,COc1ccc(-c2nnc3n2CCCCC3)cc1,-0.714%
9,O=C(N=C1SC2CS(=O)(=O)CC2N1c1cc(Cl)ccc1Cl)C1CC1 (stereo unspecified),8.54%
10,Cc1cccc(C)c1NC(=O)CSc1nc2c([nH]1)c(=O)n(C)c(=O)n2C,-6.42%
11,CCOc1ccc(NC(=S)N2CCCCCC2)cc1,26.7%
12,O=C(CN1CCCC1)Nc1sc2c(c1C(=O)Nc1ccccc1)CCCC2,0.772%
13,COc1ccc(C2/C=C\CN(Cc3ccco3)C(C)C(=O)N2Cc2ccc(F)cc2)cc1 (stereo unspecified),10.6%
14,Cc1cc(C(=O)NC2CCN(Cc3ccccc3)CC2)n[nH]1,-5.5%
15,Cc1nc(-c2ccccc2)sc1-c1nc(-c2ccccc2)ncc1S(=O)(=O)c1ccccc1,1.01%
16,CCNC(=S)NNC(=O)c1ccc2ncccc2c1,23.2%
17,O=C(OCC(=O)c1cccs1)C1=COCCO1,51.4% (active)
18,CCc1ccccc1NC1c2ccccc2C(=O)N1c1cccnc1 (stereo unspecified),1.65%
19,Cc1cc(C)c2c(=O)[nH]c(SCC(=O)Nc3ccc(Br)cc3)nc2n1,-1.25%
20,COc1cccc(N(CC(=O)NC2CCCC2)C(=O)CCCC(=O)Nc2ccccn2)c1,-1.64%
21,Cc1ccsc1C(=O)N[C@@H](C)c1nnc2ccccn12,-2.38%
22,O=C(c1cccs1)N(C(=O)c1cccs1)c1ccccn1,21.4% (active)
23,COC(=O)/C(NC(C)=O)=C(\C)c1ccc(Cl)cc1,1.02%
24,Oc1ccc(CNc2ccccc2O)cc1,35.8% (active)

row,SMILES,max response
1,N/C(=N\OC(=O)N1c2ccccc2Sc2ccccc21)c1ccc(Br)cc1,-1.54%
2,COc1ccc(C(=O)NC(=S)N2CCNC(=O)C2CC(=O)OC(C)C)cc1 (stereo unspecified),0.131%
3,O=C(C1CCC1)N1CCN(c2ccccc2)CC1,-0.903%
4,Cc1ccc(S(=O)(=O)N(C)C)cc1NC(=O)/C=C/c1cccs1,-3.65%
5,CCOC(=O)c1cccc(NC(=O)C2CCN(c3ncnc4c3nc3n4CCCCC3)CC2)c1,-6.95%
6,CC(C)Sc1ncnc2c1cnn2-c1ccccc1,46.6% (active)
7,CCS(=O)(=O)Nc1ccc(C2=NN(C(C)=O)C(c3cccs3)C2)cc1 (stereo unspecified),16%
8,CCn1c2ccccc2c2cc(NC(=O)Nc3ccc([N+](=O)[O-])cc3C)ccc21,1.99%
9,Cc1cccc(-c2nc(CS(=O)CC(=O)NC(C)CCc3ccccc3)c(C)o2)c1 (stereo unspecified),-0.794%
10,Cc1ccc(NC2CCCN(C(=O)CCC3(C)CC3)C2)cc1C (stereo unspecified),10.8%
11,COc1ccc(C(CCN2CCOCC2)c2c(OC)cc(OC)c3c2OC(=O)CC3c2ccc(OC)cc2)cc1 (stereo unspecified),3.67%
12,CCOc1ccc(N=Cc2c(O)n(-c3cccc(C)n3)c(=O)c3ccccc23)cc1,9.6%
13,COc1ccc(/C(C)=N\NC(=O)c2ccc(-c3ccccc3)cc2)c(F)c1,0.503%
14,CC(C)c1ccc(NC(=S)NNc2ccc(Cl)c(C(=O)O)c2)cc1,38% (active)
15,CCc1cc(=O)oc2c(C)c(OCC(=O)N3CC[C@@]4(O)CCCC[C@H]4C3)ccc12,-0.987%
16,COc1ccc(N2CCN(S(=O)(=O)c3ccc4c(c3)NC(=O)C(C)C(=O)N4)CC2)cc1 (stereo unspecified),-1.38%
17,Cc1ccc(NC(=O)c2csc3c2CCCC3)cc1,46.6% (active)
18,O=C(COC(=O)CNC(=O)c1ccccc1F)NCC(F)(F)F,-1.02%
19,Cn1c(C(=O)OC(C(=O)NC2CCCCC2)c2ccccn2)cc2sccc21 (stereo unspecified),-2.24%
20,CCOc1cccc(-c2nn3c(-c4ccccn4)nnc3s2)c1,22.6% (active)
21,O=C(CC(n1cncn1)C(Cl)(Cl)Cl)c1ccc([N+](=O)[O-])cc1 (stereo unspecified),-2.22%
22,COc1ccc(C)cc1Nc1nc(-c2c(C)[nH]c3ccccc23)cs1,11.4%
23,CC(NS(=O)(=O)c1ccc(Cl)cc1)C(=O)Nc1ccc2c(c1)OCCO2 (stereo unspecified),-1.8%
24,COc1cc(OC)cc(C(=O)NCCSCc2ccc(Cl)cc2)c1,11.2%

row,SMILES,max response
1,O=S(=O)(NCC1CN(S(=O)(=O)c2ccc3c(c2)OCCO3)C1)c1c(F)cccc1F,-7.82%
2,CCOc1ccc(/C=N/NC(=O)CSc2ccccn2)cc1O,1.88%
3,COc1cccc(NC(=O)CS(=O)(=O)c2cn(CC(=O)N3CCOCC3)c3ccccc23)c1,-5.36%
4,Cc1cccc2nc(CNc3ccc(F)cc3)cn12,33.7% (active)
5,CC(=O)Nc1ccc(S(=O)(=O)NC2Cc3ccccc3C2)cc1,-1.22%
6,CCOc1ccc(C(=O)Nc2cccc(SC)c2)cc1,43.4% (active)
7,Cc1nc2ccc(S(=O)(=O)NC(C(=O)N3CCCCCC3)C(C)C)cc2s1 (stereo unspecified),-2.97%
8,Cn1c(N)c(C(=O)COC(=O)c2cnc(Cl)c(Cl)c2)c(=O)n(C)c1=O,-2.82%
9,COc1ccc(CCCc2nnc(SCc3nc4ccccc4c(=O)[nH]3)n2C)cc1,1.63%
10,Cc1ccnc(NC(=O)c2ccc(NC(=O)c3ccco3)cc2)c1,36.1% (active)
11,COc1cccc(/C=C2\C=C(c3ccc(C)cc3)OC2=O)c1OC(C)=O,1.6%
12,Clc1ccc(C[n+]2cc(-c3ccc(Cl)cc3)n3c2CCC3)cc1,1.82%
13,COc1ccc(CNS(=O)(=O)c2ccc(NC(=O)N3CCCCC3)cc2)cc1,2.3%
14,O=C(O)/C(=C/c1cccnc1)NC(=O)c1ccccc1,0.766%
15,COc1ccc(-n2cc(CNC3CCOCC3)c(-c3cccc(F)c3)n2)cc1,1.41%
16,CCOC(=O)c1sc(C)c2c1NC(C)(c1cccc3ccccc13)NC2=O (stereo unspecified),0.788%
17,COc1cccc(C(O)c2nc3ccccc3n2C)c1 (stereo unspecified),-2.8%
18,Cc1nn(C)c(Cl)c1CN1CCC(n2nccc2NC(=O)C2CCCC2)CC1,-0.568%
19,COc1ccc(-c2cc(C(=O)NCCCn3ccnc3)no2)cc1,19.9% (active)
20,O=C(COc1nsnc1N1CCOCC1)Nc1ccccc1Cl,8.06%
21,O=C(CNC(=O)c1ccccc1)NCC(=O)OCc1ccc(Cl)cc1,-2.96%
22,O=C(Cn1cnc2c(cnn2-c2ccc(F)cc2)c1=O)NCCc1ccccc1,-1.32%
23,COC(=O)C1=C(C)N(c2ccc(Br)cc2)C(=O)/C1=C\c1ccco1,19.6%
24,Cc1nc(-c2ccccc2)sc1-c1nnc(C2CC2)o1,38.7% (active)

row,SMILES,max response
1,CCCOc1ccc(Cn2ccnc2)cc1[N+](=O)[O-],6.93%
2,O=C1NC(Nc2nc3ccccc3s2)(C(F)(F)F)C(=O)N1C1CCCCC1 (stereo unspecified),0.879%
3,CCOC(=O)c1cn(CC(=O)Nc2ccc(C(C)C)cc2)nn1,-2.13%
4,CC1CCN(Cc2nc(-c3ccc(Cl)cc3)no2)CC1,14.8% (active)
5,O=C(Cc1nn[nH]n1)NCCC1=CCCCC1,-1.06%
6,O=C(Nc1ccncc1)Nc1ccc(F)cc1,21.6% (active)
7,COc1ccc(CN(Cc2ccc(OC)cc2)C(=O)c2cccs2)cc1,4.04%
8,COc1ccc(OC)c(CNC(=O)c2cc(=O)[nH]c3ccc(S(=O)(=O)N4CCCC4)cc23)c1,11.5%
9,Cc1cc(-c2ccc(C)c(S(=O)(=O)Nc3ccc(S(N)(=O)=O)cc3)c2)on1,4.89%
10,CCCCOc1ccc(C(=O)N/C(=C/C=C/c2ccccc2)C(=O)N2CCOCC2)cc1,-4.3%
11,O=C(N/N=C/c1c[nH]c2ccccc12)c1ccccc1O,29.2% (active)
12,CCCCCCCCC(=O)NCCOc1ccccc1,-1.44%
13,Cc1ccc(CNC(=O)CC2Sc3ccccc3NC2=O)cc1 (stereo unspecified),-1.23%
14,Cc1ccnc(N2CCN(C(=O)CSc3nc4ccccc4nc3N3CCCCC3)CC2)c1,-5.65%
15,O=C(c1ccc(Br)o1)N1CCN(CCOc2ccccc2)CC1,-3.01%
16,O=C1CC(c2cccc(Cl)c2)CC(O)=C1C=Nc1ccccc1 (stereo unspecified),-1.34%
17,O=C(CCSc1ccccc1)N1CCN(c2ccccc2F)CC1,48.8% (active)
18,COc1ccccc1-c1nnc(SCC(=O)N2CC(C)CC(C)C2)o1 (stereo unspecified),1.31%
19,O=C(CN1C(=O)C2C3C=CC(C3)C2C1=O)Nc1nc(-c2ccccn2)cs1 (stereo unspecified),-1.06%
20,COc1cc(NC(=O)CN(C)S(=O)(=O)c2ccc3nc(C)sc3c2)cc(OC)c1,-1.04%
21,Nc1nnnn1/N=C/c1cccs1,-4.55%
22,O=C(Nc1cc(C(=O)Nc2ccc(S(=O)(=O)O)cc2)cc(C(=O)Nc2ccc(S(=O)(=O)O)cc2)c1)Nc1cc(C(=O)Nc2ccc(S(=O)(=O)O)cc2)cc(C(=O)Nc2ccc(S(=O)(=O)O)cc2)c1,-6.6%
23,COc1ccc(C2=NS(=O)(=O)N(C)C(C(=O)N(C)Cc3ccccc3)=C2)cc1,-2.93%
24,COc1ccccc1OCc1ccc(C(=O)N2CCN(C)CC2)o1,1.3%
